According to PubChem BioAssay (NCI):
This is part of a sample that, as a whole, favours compounds with a hit. Of some 83,000 tested, about 20% had one in any assay.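 Plates (96-well) were seeded with cells, treated with compound at one concentration, and incubated for 48 hours before percent growth was determined.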 Active and inactive are the calls of the source. The calls were made as follows: active = growth percent below 10; inactive = the rest.

Test system: UO-31 renal
Assay: NCI-60 one-dose screen, 48 h (100 = growth as untreated, 0 = no growth, -100 = all killed)
Conditions: 10 µM unless noted

| Structure (SMILES) | growth |
| --- | --- |
| CCOP1(=O)CC(C)=C(Cl)C(P(=O)(O)O)C1 (stereo not drawn) | 42.5% (inactive) |
| O=C(O)CC1Cc2ccccc2C1C(=O)O (stereo not drawn) | 79.6% (inactive) |
| Nc1cc2c(cc1Br)[nH]c(=O)c1ccccc12 | 48.1% (inactive) |
| CCc1ccc(C(=Nc2ccc(N(C)C(=O)CN3CCN(C)CC3)cc2)c2c(O)[nH]c3ccc(C(=O)OC)cc23)cc1 | -94.9% (active) |
| N#CCCCCCCCCCCC#N | 92.9% (inactive) |
| O=C1CSC(c2ccccc2Cl)N1c1nnc(-c2ccncc2)o1 (stereo not drawn) | 90.8% (inactive) |

Test system: TK-10 renal
Assay: as above
Conditions: 10 µM unless noted

| Structure (SMILES) | growth |
| --- | --- |
| COc1nc(OC)nc(-c2cc(C(=O)c3ccc(Br)cc3)n3cc(C)cc(C)c23)n1 | 82.1% (inactive) |
| CC(=O)OCC(=O)[C@@]1(O)[C@H](C)C[C@H]2[C@@H]3C=C(C)C4=Cc5c(cnn5-c5ccc(F)cc5)C[C@]4(C)[C@H]3[C@@H](O)C[C@@]21C | 19.7% (inactive) |
| COc1ccc(/C=C2\SC(=O)N(Cc3cc(=O)oc4ccc(OC)cc34)C2=O)cc1 | 97.8% (inactive) |
| N=C(N)c1ccc(-c2ccc(-c3ccc(Cl)cc3)s2)s1 | -55.3% (active) |
| CC(C)(C)C(=O)OCOP(=O)(OCOC(=O)C(C)(C)C)C1CC(O)N(O)C1=O (stereo not drawn) | 63.6% (inactive) |
| O=C(N/N=C/c1coc2ccccc2c1=O)c1cc2oc(-c3ccccc3)cc2[nH]1 | 143% (inactive) |
| Cc1ccc(C(=O)Nc2ccc(CN3CCN(C)CC3)c(C(F)(F)F)c2)cc1C#Cc1cncc2ncccc12 | -98.8% (active) |
| COc1cc2c(cc1OC)C(Cc1cc(OC)c(OC)cc1[N+](=O)[O-])=NCC2 | 73.4% (inactive) |
| COc1ccc2c(c1)/C(=C1/S/C(=N/c3nnc(C)s3)NC1=O)C(=O)N2Cc1ccc(Br)cc1 | 35% (inactive) |
| Nc1cc2c(cc1Br)[nH]c(=O)c1ccccc12 | 44% (inactive) |
| N#CCCCCCCCCCCC#N | 92.4% (inactive) |

Test system: ACHN renal
Assay: as above
Conditions: 10 µM unless noted

| Structure (SMILES) | growth |
| --- | --- |
| Brc1c(-c2ccncc2)nc2n1CCS2 | 87.7% (inactive) |
| CC(=O)/C(=C\c1c(-c2ccccc2)[nH]c2ccccc12)S(=O)(=O)c1ccccc1 | 28.2% (inactive) |
| COc1ccc(/C=N/c2cc(C(C)(C)C)nn2-c2ccccc2)cc1 | 95.7% (inactive) |
| CCC1(CC)C(OC)NC(Br)=C(C#N)C1(C#N)C(N)=O (stereo not drawn) | 108% (inactive) |
| COc1ccc(CN2C(=O)/C(=C\C(=O)c3ccc(OCCN4CCCC4)cc3)c3ccccc32)cc1 | 69.9% (inactive) |
| c1cc(C2CCCCC2)ccc1OCCCCCCN1CCNCC1 | -7.79% (active) |
| COc1cc(/C=C/C(=O)/C=C(/C=C/c2ccc(OC(C)=O)c(OC)c2)OB(F)F)ccc1OC(C)=O | 26.5% (inactive) |
| Cc1c([C@H](C(Cl)Cl)[C@H](O)[C@H]2C[C@H](C)C(=O)O2)ccc2c1C(=O)[C@H]1[C@H]2C[C@@H](Br)[C@@]23O[C@@H](CO[C@H]2O)CC13C (stereo partly drawn) | 45.9% (inactive) |
| O=C1/C(=N\c2cc(=O)[nH]n2S(=O)(=O)c2ccccc2)Nc2ccccc21 | 94.7% (inactive) |
| COc1cc([C@@H]2c3cc4c(cc3[C@H](O)[C@H]3COC[C@@H]23)OCO4)cc(OC)c1OC | 78.2% (inactive) |
| O=Nc1c(-c2c(O)[nH]c3cc(Br)ccc23)[nH]c2ccccc12 | 0.906% (active) |
| CC1(C)CC(=O)C2=C(C1)Oc1nc(N)c(C#N)c(N)c1C2c1ccc(F)cc1 (stereo not drawn) | 107% (inactive) |
| O=C1c2cc([N+](=O)[O-])ccc2-c2cc(Cl)c(NC(=O)C(F)(F)F)cc21 | 99.5% (inactive) |
| COc1ccc(CNCCCN2C(=O)c3ccc4c5c(ccc(c35)C2=O)C(=O)N(CCCNCc2ccc(OC)c(OC)c2OC)C4=O)c(OC)c1OC | -90.3% (active) |
| O=C(Nc1ccccc1)Nc1ccc(Nc2ncnc3sc4c(c23)CCCC4)cc1 | 101% (inactive) |
| O=S(=O)(Cc1cccc2c(CS(=O)(=O)c3ccc(Cl)cc3)cccc12)c1ccc(Cl)cc1 | 96.7% (inactive) |
| COc1cc(CNC(=O)CCCC/C=C/C(C)C)ccc1OCc1nnc(Nc2ccccc2F)o1 | 56.1% (inactive) |
| Nc1nc2c(c3ncncc13)C(c1cccc(C(F)(F)F)c1)Cc1ncncc1-2 (stereo not drawn) | 45% (inactive) |
| Cn1cnc2nc[nH]c2c1=S | 97% (inactive) |
| O=C(O)c1ccc(-c2nn(-c3ccc(C(=O)O)cc3)cc2CNc2ccc(Br)cc2)cc1 | 102% (inactive) |
| CCC(C)C1NC(=O)C(CC(C)C)NC(=O)C(C)NC(=O)C(C(C)C)NC(=O)C(CCCCN)NC(=O)C(CC(C)C)NC(=O)C(C(C)C)NC(=O)[C@H](C)NC(=O)C(C(C)CC)NC(=O)C(CCCN=C(N)N)NC(=O)C(CCCCN)NC(=O)C(CCCN=C(N)N)NC(=O)C(CCCCN)NC(=O)C([C@H](C)CC)NC(=O)C(CCCCN)NC1=O (stereo partly drawn) | 3.41% (active) |
